Laboratory results as given in the supplement of paper PMC7057948, “A genome-wide approach for identification and characterisation of metabolite-inducible systems” (Nature Communications, 2020).

Tested on: HpdA/P_H16_RS24175 L-tyrosine biosensor (pEH158)
Test: relative induction of RFP reporter vs primary effector (background-corrected); higher = stronger activation of the biosensor
Details: inducer concentration 5 mM; 6 h; Cupriavidus necator H16; minimal medium + 0.4% gluconate
Procedure: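 C. necator H16 strains, each carrying one of 21 transcription factor/inducible promoter–mRFP biosensor plasmids, were grown in minimal medium in 96-well plates (robotic platform). Each was exposed to 46 structurally or metabolically related compounds at 5 mM at 30 °C. OD-normalised RFP fluorescence was read 6 h later and expressed as relative induction (%) = 100 × (FL compound − FL uninduced)/(FL primary inducer − FL uninduced); mean of n=4.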
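Also: RFP excited at 585 nm with emission read at 620 nm, culture medium blanks subtracted from fluorescence and absorbance prior to normalisation.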

Q: Which “relative induction of RFP reporter” value does the source give for `CCCC(=O)O` [butyric acid] here?
A: -0.166%

Q: Which “relative induction of RFP reporter” value does the source give for `NC(=O)CC[C@H](N)C(=O)O` [L-glutamine] here?
A: -0.216%

Q: With `NC(C(=O)O)c1ccccc1` (racemic) [D,L-2-phenylglycine] as the molecule, how does the “relative induction of RFP reporter” value read?
A: 0.0147%

Q: Which “relative induction of RFP reporter” value does the source give for `O=c1[nH]cnc2nc[nH]c12` [hypoxanthine] here?
A: -0.0963%
